# In PMC7862700, “An all-to-all approach to the identification of sequence-specific readers for epigenetic DNA modifications on cytosine”:
# Columns and labels:
# Experiment in all cases: DAPPL (digital affinity profiling via proximity ligation, sequencing); 10 mM Tris-HCl pH 7.5, 50 mM NaCl, 1 mM DTT, 4% glycerol, room temperature, 30 min; GST-TFs on glutathione beads, 16-mer random dsDNA library, 0.1% formaldehyde crosslink after washing; high values mean tight binding
# FLI1 = target: T1, FLI1 (Homo sapiens, UniProt Q01543 1-452); settings: protein: recombinant; tags: N-terminal GST; dsDNA, one strand shown
# T1 sequence: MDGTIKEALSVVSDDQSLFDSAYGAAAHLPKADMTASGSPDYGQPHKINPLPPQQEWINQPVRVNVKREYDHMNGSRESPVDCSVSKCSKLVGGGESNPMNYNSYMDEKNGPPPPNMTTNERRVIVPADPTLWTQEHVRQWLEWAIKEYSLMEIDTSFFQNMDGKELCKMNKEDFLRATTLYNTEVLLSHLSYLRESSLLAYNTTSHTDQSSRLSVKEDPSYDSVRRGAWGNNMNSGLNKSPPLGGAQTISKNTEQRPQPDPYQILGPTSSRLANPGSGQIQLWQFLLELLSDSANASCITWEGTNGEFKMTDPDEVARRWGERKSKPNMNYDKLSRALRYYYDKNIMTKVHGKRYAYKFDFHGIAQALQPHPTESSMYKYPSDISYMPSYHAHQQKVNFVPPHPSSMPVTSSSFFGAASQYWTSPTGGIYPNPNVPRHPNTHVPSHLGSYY
# Summary of the method: (§1)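 Sequencing on an Illumina NextSeq500 followed washing, crosslinking with 0.1% formaldehyde, proximity ligation (BsaI/T4 ligase, 1 h, 37 °C) and PCR amplification of pools that had been incubated for 30 min at room temperature with 200 nmole of a random double-stranded 16-mer DNA library in Tris/NaCl/DTT/glycerol buffer. Each pool held DNA-barcoded human transcription factors, expressed in yeast as GST fusions and captured on glutathione beads, plus a tag-only sample. Binding signal is a hexamer's read frequency for a factor divided by its frequency in the tag-only sample.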
# ELK1 = target: T2, ELK1 (Homo sapiens, UniProt P19419 1-428); settings: protein: recombinant; tags: N-terminal GST; dsDNA, one strand shown
# T2 sequence: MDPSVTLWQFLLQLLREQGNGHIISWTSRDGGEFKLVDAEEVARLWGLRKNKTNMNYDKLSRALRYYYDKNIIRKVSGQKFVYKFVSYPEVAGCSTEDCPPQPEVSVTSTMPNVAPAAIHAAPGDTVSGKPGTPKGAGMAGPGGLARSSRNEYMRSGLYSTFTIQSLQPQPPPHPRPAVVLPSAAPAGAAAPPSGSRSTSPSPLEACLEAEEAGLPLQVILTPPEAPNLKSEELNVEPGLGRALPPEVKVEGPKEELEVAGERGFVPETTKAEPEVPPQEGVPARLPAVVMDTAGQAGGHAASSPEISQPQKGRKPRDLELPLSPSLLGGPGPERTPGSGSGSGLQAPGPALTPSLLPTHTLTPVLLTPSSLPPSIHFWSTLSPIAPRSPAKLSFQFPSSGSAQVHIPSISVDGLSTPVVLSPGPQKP
# Summary of the method: as §1
# GABPA = target: T3, GABPA (Homo sapiens, UniProt Q06546 1-454); settings: protein: recombinant; tags: N-terminal GST; dsDNA, one strand shown
# T3 sequence: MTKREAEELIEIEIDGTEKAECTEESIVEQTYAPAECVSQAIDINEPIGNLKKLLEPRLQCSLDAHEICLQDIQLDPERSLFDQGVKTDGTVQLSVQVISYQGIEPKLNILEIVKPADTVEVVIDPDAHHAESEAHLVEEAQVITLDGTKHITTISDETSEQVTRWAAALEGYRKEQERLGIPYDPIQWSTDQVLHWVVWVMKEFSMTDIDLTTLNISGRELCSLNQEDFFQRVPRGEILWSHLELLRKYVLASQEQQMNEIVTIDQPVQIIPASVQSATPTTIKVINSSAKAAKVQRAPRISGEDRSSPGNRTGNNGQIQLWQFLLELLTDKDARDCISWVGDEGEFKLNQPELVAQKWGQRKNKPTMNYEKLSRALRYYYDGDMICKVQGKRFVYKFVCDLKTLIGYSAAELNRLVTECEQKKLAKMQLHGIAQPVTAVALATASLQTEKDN
# Summary of the method: as §1
# ERG = target: T4, ERG (Homo sapiens, UniProt P11308 1-479); settings: protein: recombinant; tags: N-terminal GST; dsDNA, one strand shown
# T4 sequence: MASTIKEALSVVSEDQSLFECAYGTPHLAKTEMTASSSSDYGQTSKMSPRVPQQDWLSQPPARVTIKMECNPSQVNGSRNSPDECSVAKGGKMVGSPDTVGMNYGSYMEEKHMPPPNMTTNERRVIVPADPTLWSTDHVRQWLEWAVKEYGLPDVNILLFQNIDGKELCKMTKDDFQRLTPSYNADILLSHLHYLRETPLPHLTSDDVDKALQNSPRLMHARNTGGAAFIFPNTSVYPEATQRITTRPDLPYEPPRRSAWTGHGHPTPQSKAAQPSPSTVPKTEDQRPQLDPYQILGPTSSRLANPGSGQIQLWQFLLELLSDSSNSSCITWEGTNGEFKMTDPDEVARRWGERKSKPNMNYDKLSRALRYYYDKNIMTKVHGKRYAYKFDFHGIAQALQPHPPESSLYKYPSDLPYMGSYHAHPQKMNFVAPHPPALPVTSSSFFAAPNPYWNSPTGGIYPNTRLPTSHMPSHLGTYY
# Summary of the method: as §1
# ELF1 = ELF1 (Homo sapiens, UniProt P32519 1-619); settings: protein: recombinant; tags: N-terminal GST; dsDNA, one strand shown
# Summary of the method: as §1
# EHF = target: T5, EHF (Homo sapiens, UniProt Q9NZC4 1-300); settings: protein: recombinant; tags: N-terminal GST; dsDNA, one strand shown
# T5 sequence: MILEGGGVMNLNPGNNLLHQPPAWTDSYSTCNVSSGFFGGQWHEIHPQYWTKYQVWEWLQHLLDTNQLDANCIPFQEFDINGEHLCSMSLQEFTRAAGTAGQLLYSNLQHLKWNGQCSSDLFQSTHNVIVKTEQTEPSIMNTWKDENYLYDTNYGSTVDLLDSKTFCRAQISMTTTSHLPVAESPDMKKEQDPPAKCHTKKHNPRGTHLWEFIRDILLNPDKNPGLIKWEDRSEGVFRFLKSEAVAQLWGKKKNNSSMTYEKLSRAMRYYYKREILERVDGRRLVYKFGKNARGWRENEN
# Summary of the method: as §1
# SPI1 = SPI1 (Homo sapiens, UniProt P17947 1-270); settings: protein: recombinant; tags: N-terminal GST; dsDNA, one strand shown
# Summary of the method: as §1
# SPIB = SPIB (Homo sapiens, UniProt Q01892 1-262); settings: protein: recombinant; tags: N-terminal GST; dsDNA, one strand shown
# Summary of the method: as §1
# ELK3 = target: T6, ELK3 (Homo sapiens, UniProt P41970 1-407); settings: protein: recombinant; tags: N-terminal GST; dsDNA, one strand shown
# T6 sequence: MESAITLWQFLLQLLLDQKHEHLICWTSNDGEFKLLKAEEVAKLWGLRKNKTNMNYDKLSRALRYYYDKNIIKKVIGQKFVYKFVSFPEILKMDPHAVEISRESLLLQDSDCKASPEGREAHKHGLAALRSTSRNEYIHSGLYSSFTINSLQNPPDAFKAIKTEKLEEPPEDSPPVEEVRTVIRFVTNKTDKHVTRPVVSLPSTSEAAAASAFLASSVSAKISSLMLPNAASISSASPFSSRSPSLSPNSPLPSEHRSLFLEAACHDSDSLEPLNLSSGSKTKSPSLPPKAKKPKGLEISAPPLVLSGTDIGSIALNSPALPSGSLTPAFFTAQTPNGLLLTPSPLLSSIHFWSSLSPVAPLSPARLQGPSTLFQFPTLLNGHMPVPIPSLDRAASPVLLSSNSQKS
# Summary of the method: as §1
# FEV = target: T7, FEV (Homo sapiens, UniProt Q99581 1-238); settings: protein: recombinant; tags: N-terminal GST; dsDNA, one strand shown
# T7 sequence: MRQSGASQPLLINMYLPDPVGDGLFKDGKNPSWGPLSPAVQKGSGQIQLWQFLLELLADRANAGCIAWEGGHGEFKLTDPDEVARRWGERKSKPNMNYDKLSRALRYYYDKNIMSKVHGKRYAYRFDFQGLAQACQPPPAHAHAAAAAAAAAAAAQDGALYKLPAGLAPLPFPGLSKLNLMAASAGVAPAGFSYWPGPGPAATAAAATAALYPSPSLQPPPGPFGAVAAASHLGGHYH
# Summary of the method: as §1
# ETV5 = ETV5 (Homo sapiens, UniProt P41161 1-510); settings: protein: recombinant; tags: N-terminal GST; dsDNA, one strand shown
# Summary of the method: as §1
# HSF1 = HSF1 (Homo sapiens, UniProt Q00613 1-529); settings: protein: recombinant; tags: N-terminal GST; chain copies: 3; dsDNA, one strand shown
# Summary of the method: as §1
# SPIC = target: T8, SPIC (Homo sapiens, UniProt Q8N5J4 1-248); settings: protein: recombinant; tags: N-terminal GST; dsDNA, one strand shown
# T8 sequence: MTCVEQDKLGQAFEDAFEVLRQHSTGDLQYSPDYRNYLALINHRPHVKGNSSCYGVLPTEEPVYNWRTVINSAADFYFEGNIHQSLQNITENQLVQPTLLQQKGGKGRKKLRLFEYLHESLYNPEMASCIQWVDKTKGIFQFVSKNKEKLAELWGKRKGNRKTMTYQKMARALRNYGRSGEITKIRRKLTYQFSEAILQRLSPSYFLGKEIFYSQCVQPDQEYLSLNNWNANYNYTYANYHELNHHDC
# Summary of the method: as §1
# ELF4 = ELF4 (Homo sapiens, UniProt Q99607 1-663); settings: protein: recombinant; tags: N-terminal GST; dsDNA, one strand shown
# Summary of the method: as §1
# ELK4 = target: T9, ELK4 (Homo sapiens, UniProt P28324-2 1-405); settings: protein: recombinant; tags: N-terminal GST; dsDNA, one strand shown
# T9 sequence: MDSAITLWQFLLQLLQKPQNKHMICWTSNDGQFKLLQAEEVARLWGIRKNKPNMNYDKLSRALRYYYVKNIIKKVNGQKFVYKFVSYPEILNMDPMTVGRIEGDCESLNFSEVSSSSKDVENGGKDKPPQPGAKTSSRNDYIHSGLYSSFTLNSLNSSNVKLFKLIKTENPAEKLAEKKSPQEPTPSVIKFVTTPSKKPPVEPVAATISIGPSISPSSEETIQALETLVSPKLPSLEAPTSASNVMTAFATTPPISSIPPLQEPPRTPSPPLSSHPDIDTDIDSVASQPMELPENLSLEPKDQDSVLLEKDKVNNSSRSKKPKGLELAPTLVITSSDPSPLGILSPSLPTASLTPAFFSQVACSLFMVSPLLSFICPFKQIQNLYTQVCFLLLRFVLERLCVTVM
# Summary of the method: as §1
# ETV2 = target: T10, ETV2 (Homo sapiens, UniProt O00321 1-342); settings: protein: recombinant; tags: N-terminal GST; dsDNA, one strand shown
# T10 sequence: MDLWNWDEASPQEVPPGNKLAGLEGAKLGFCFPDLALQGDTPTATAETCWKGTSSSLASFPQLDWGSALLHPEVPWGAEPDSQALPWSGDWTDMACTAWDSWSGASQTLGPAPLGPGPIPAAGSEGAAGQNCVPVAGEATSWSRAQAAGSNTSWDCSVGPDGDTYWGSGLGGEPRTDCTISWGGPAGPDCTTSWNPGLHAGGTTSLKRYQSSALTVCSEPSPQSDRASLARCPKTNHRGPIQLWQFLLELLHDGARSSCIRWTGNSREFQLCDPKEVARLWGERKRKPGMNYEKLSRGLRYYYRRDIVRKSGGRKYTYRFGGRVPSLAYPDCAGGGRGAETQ
# Summary of the method: as §1
# ELF3 = target: T11, ELF3 (Homo sapiens, UniProt P78545 1-371); settings: protein: recombinant; tags: N-terminal GST; dsDNA, one strand shown
# T11 sequence: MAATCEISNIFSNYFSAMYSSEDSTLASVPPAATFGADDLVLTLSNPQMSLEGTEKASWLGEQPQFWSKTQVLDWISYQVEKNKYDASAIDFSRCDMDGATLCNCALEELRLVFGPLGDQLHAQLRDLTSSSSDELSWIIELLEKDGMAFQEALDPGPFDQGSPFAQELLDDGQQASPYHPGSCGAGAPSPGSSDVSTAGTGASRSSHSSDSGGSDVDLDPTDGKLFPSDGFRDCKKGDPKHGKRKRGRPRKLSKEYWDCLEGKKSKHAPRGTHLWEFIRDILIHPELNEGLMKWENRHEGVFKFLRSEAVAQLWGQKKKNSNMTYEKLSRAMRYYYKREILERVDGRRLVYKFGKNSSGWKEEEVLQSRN
# Summary of the method: as §1
# CRX = CRX (Homo sapiens, UniProt O43186 1-299); settings: protein: recombinant; tags: N-terminal GST; dsDNA, one strand shown
# Summary of the method: as §1
# ETV1 = ETV1 (Homo sapiens, UniProt P50549 1-477); settings: protein: recombinant; tags: N-terminal GST; dsDNA, one strand shown
# Summary of the method: as §1
# Sequence of CRX (O43186 whole entry): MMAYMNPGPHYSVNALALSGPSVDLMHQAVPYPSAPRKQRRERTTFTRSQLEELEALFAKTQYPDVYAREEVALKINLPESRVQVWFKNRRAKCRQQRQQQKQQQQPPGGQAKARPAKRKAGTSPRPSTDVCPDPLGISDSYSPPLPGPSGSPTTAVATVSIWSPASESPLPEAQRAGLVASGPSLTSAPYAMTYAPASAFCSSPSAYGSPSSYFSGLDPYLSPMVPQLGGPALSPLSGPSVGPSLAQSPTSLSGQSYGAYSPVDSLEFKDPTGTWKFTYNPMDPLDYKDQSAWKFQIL
# Sequence of HSF1 (Q00613 whole entry): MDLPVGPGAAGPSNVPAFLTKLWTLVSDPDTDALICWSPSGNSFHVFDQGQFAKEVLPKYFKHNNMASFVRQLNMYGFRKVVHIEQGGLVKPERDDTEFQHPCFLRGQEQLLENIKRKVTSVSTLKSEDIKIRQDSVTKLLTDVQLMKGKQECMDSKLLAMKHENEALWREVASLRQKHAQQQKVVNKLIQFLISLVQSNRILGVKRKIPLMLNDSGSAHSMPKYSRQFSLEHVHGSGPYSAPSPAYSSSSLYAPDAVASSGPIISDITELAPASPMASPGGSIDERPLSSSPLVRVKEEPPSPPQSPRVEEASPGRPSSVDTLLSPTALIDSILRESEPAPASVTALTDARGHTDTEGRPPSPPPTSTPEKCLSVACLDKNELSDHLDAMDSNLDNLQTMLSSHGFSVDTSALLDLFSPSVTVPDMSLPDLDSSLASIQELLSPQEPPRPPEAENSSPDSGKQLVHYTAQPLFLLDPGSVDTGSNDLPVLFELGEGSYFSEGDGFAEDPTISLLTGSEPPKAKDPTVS
# Sequence of ETV1 (P50549 whole entry): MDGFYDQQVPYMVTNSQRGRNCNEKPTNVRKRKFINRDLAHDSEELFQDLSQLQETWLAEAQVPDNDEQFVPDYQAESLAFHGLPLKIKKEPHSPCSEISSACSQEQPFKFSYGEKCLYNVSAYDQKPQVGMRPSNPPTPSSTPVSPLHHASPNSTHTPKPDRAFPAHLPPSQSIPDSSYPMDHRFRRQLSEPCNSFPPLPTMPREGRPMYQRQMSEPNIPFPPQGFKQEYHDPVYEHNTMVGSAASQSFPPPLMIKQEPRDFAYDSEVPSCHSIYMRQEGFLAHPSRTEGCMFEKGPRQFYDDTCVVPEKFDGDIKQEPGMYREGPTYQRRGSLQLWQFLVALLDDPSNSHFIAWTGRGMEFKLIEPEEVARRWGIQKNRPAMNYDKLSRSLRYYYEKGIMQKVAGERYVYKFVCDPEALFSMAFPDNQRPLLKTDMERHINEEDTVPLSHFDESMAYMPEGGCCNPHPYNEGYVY
# Sequence of ELF4 (Q99607 whole entry): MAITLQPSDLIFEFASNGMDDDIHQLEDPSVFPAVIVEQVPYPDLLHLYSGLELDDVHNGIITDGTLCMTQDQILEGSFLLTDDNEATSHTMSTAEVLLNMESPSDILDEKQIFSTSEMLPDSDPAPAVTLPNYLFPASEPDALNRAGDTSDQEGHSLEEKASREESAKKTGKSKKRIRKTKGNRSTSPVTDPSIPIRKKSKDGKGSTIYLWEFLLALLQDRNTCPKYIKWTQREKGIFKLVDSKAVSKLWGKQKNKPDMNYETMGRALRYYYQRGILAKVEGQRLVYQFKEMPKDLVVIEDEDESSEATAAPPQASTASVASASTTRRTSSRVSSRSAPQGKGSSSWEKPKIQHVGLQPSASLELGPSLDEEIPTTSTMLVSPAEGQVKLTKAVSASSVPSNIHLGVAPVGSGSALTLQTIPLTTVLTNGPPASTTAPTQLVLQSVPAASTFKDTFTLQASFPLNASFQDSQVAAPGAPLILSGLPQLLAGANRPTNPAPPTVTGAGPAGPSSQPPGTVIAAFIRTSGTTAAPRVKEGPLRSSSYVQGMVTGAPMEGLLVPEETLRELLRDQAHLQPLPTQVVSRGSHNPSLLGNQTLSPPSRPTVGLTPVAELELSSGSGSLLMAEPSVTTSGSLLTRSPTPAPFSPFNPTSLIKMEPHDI
# Sequence of ETV5 (P41161 whole entry): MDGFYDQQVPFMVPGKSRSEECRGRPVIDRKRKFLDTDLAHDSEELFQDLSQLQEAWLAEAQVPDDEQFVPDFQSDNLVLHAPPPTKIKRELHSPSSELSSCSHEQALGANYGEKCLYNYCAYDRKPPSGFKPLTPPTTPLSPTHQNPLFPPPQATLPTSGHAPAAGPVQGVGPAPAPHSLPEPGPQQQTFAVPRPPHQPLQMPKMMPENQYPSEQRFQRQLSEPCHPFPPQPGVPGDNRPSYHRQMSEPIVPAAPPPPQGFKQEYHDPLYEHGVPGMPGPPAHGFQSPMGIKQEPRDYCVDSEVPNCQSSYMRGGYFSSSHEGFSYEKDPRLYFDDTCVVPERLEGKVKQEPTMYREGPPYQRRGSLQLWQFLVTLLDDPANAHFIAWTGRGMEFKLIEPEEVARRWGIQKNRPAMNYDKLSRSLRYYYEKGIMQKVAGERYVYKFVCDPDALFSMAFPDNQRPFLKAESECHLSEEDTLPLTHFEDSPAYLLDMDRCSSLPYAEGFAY
# Sequence of SPIB (Q01892 whole entry): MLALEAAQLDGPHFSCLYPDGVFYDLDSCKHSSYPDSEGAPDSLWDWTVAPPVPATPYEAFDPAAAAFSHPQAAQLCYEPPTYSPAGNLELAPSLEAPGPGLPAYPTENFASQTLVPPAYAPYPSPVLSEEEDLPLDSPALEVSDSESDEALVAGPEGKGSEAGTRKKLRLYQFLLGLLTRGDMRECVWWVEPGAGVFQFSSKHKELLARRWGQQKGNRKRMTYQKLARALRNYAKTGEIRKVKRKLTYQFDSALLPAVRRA
# Sequence of ELF1 (P32519 whole entry): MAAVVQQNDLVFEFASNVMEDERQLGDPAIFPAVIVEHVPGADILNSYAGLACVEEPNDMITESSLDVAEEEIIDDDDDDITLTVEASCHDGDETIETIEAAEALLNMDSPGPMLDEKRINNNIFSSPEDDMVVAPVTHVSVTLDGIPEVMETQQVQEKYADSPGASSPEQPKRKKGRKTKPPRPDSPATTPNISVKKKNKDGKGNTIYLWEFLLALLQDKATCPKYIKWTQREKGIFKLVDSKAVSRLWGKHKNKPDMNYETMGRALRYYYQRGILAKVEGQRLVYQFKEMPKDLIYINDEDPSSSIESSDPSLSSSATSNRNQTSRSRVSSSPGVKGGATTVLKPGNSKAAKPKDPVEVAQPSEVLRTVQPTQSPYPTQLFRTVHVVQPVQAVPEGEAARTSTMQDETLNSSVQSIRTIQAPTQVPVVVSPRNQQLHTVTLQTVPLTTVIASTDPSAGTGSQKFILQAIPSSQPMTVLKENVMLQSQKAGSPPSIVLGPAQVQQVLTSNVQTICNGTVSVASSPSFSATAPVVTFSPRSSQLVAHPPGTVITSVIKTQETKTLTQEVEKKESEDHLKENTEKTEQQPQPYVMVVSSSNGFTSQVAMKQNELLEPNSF
sequence,measurement,setting,value
CTGCGA,binding signal,FLI1,"1.25 fold enrichment (6-mer frequency, TF over GST control)"
same,binding signal,ELK1,"1.31 fold enrichment (6-mer frequency, TF over GST control)"
same,binding signal,GABPA,"1.34 fold enrichment (6-mer frequency, TF over GST control)"
same,binding signal,ERG,"1.29 fold enrichment (6-mer frequency, TF over GST control)"
same,binding signal,ELF1,"1.32 fold enrichment (6-mer frequency, TF over GST control)"
same,binding signal,EHF,"1.26 fold enrichment (6-mer frequency, TF over GST control)"
same,binding signal,SPI1,"1.33 fold enrichment (6-mer frequency, TF over GST control)"
same,binding signal,SPIB,"1.45 fold enrichment (6-mer frequency, TF over GST control)"
same,binding signal,ELK3,"1.19 fold enrichment (6-mer frequency, TF over GST control)"
same,binding signal,FEV,"1.29 fold enrichment (6-mer frequency, TF over GST control)"
same,binding signal,ETV5,"1.24 fold enrichment (6-mer frequency, TF over GST control)"
same,binding signal,HSF1,"1.3 fold enrichment (6-mer frequency, TF over GST control)"
same,binding signal,SPIC,"1.1 fold enrichment (6-mer frequency, TF over GST control)"
same,binding signal,ELF4,"1.28 fold enrichment (6-mer frequency, TF over GST control)"
same,binding signal,ELK4,"1.08 fold enrichment (6-mer frequency, TF over GST control)"
same,binding signal,ETV2,"1.24 fold enrichment (6-mer frequency, TF over GST control)"
same,binding signal,ELF3,"1.2 fold enrichment (6-mer frequency, TF over GST control)"
same,binding signal,CRX,"1.18 fold enrichment (6-mer frequency, TF over GST control)"
same,binding signal,ETV1,"1.32 fold enrichment (6-mer frequency, TF over GST control)"
